Shown are actives, neighbours in structure and some others; about 2.8% of the full set was active somewhere.
HIF-2a block: blocks HIF-2a reporter activity. 786-0 RCC cells HIF-2a reporter, luciferase luminescence, overnight. inhibition, % at 18.8 µM. 360,000 compounds, 0.72% hits;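 active = inhibition of the luminescence signal of 40% or more relative to plate controls, in a single-dose primary screen at 18.75 µM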
CF NFkB inh: blocks PAF-induced NF-kB reporter in cystic fibrosis cells; KKLEB NF-kB-GFP reporter, GFP fluorescence overnight; inhibition, % at 5 µM; 360,000 compounds, 0.86% hits; AID 588850;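 active = at least 50% inhibition at 5 µM, scaled per plate between neutral and stimulator controls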;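 note: PAF is a Pseudomonas aeruginosa culture filtrate used as stimulus; plate controls were PAF-stimulated DMSO wells for no effect and unstimulated DMSO wells for full effect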
KKLEB cytotox: reduces viability of KKLEB cystic fibrosis airway cells. 360,000 compounds, 0.36% hits. KKLEB CF airway cells viability, ATPlite luminescence, overnight; stronger effect = lower value; cells stimulated with P. aeruginosa culture filtrate. activity change (cytotoxicity), % at 5 µM;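 active = corrected activity change at or below -50% at 5 µM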
TRPM1 prom inh: reduces MITF-dependent TRPM1 promoter luciferase signal; 330,000 compounds, 0.83% hits; inhibition, % at 12.5 µM; SK-MEL-5 TRPM1 promoter luciferase, 24 h;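 active = mean inhibition across replicates of 60% or more, whatever share of single replicates reaches that level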
B2AR ag: agonists of human beta-2 adrenergic receptor inducing internalization | Am2.2-beta2AR cells, FAP receptor internalization, flow cytometry | response, % (concentration not given with the values) | 340,000 compounds, 0.43% hits | AID 504454;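 active = response above a set limit, near 3 SD of response in nonfluorescent compounds, cut at about 42% in these data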
Target sequence (P07550 whole entry, looked up): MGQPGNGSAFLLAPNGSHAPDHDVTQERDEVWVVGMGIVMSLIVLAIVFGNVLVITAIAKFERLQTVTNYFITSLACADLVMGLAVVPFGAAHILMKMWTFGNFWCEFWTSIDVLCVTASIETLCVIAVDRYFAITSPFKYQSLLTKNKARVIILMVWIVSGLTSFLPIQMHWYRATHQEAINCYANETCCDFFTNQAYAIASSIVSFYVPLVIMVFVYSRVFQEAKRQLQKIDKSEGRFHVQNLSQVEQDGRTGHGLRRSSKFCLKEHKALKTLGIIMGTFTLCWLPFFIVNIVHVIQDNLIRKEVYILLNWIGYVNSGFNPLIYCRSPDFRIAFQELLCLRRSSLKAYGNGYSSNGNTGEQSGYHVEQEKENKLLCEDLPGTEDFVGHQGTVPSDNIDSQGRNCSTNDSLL
Peg3 prom inh: Peg3 promoter activity inhibition; HeLa PEG-Prom luciferase reporter, luminescence, overnight; inhibition, % at 20 µM; 360,000 compounds, 1.7% hits;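 active = inhibition of at least 50% at 20 µM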
* = called active by the depositor; . = no result shown.

SMILES	HIF-2a block	CF NFkB inh	KKLEB cytotox	TRPM1 prom inh	B2AR ag	Peg3 prom inh
CC(C)C[C@H]1CNC(=S)N1CC1CCCN1C[C@H](Cc1ccccc1)N1C[C@H](Cc2ccc(O)cc2)N(CC2CCCCCC2)C1=S (stereo partly specified)	-2	28	-3	25	4	66*
Nc1ccc(OC(=O)Nc2ccc(O)cc2)cc1	77*	2	1	45	-6	14
O=C(NC(CSCc1ccccc1)C(=O)N/N=C/c1ccc(O)cc1O)c1ccc([N+](=O)[O-])cc1 (stereo unspecified)	13	10	13	70*	-2	51*
CCCCNC(=O)C1(C)CCCCN1C(=O)c1oc2ccccc2c1C (stereo unspecified)	13	0	5	.	.	18
O=C(C[C@@H]1C[C@H]2c3cc(NC(=O)NC4CCCCC4)ccc3O[C@H]2[C@H](CO)O1)NC1CCCCC1	2	-4	5	.	.	11
O=C(NCc1cc(Cl)cc(Cl)c1)c1ccc2nc([C@H]3C[C@H](O)[C@@H](CO)O3)[nH]c2c1	7	-15	0	.	.	-15
CC(=O)Nc1cccc(-c2ccnc3c2CC(C)(C(=O)Nc2ccc4c(c2)OCO4)O3)c1 (stereo unspecified)	28	8	-16	.	.	-46
CCCCNc1c(-c2ccc(OC)c(Sc3ccc(OC)cc3)c2)nc2cnccn12	1	2	12	0	15	37
CCOC(=O)/C=C/S(=O)(=O)c1ccc(NC(C)=O)cc1	39	90*	-38	92*	16	102*
CC1=C(/C=C/C(C)=C/C=C/C(C)=C/C(=O)O)C(C)(C)CCC1	14	73*	-8	-35	10	12
CCOc1ccc(NC2=C(OC)C(=O)c3ccccc3C2=O)cc1	-144	32	0	31	-21	-110
COc1cccc(NC(=O)CN(C)C(=O)c2cc(-c3ccccc3)nc3ccccc23)c1	11	-30	-4	-4	15	50
COc1ccc(Cn2cc(CN3CCOCC3)nn2)cc1	-3	-13	0	.	.	-1
C[C@@H]1C[C@H]2[C@@H]3CCC4=CC(=O)C=C[C@]4(C)[C@@]3(F)[C@@H](O)C[C@]2(C)[C@H]1C(=O)CO	31	72*	10	-8	-1	-6
CC(C)OC(=O)N(C)C[C@H]1OCc2cn(nn2)CCCC(=O)N([C@H](C)CO)C[C@@H]1C	-1	16	-13	.	.	-17
O=C(CCN1C(=O)/C(=C\c2ccccc2)SC1=S)N1CCOCC1	-20	5	0	-9	-4	17
CC(C)c1ccc(-n2c(-c3ccccc3)c[n+]3c2CCc2ccccc2-3)cc1	15	51*	-54*	88*	-9	68*
O=c1[nH]cc(F)c(=O)n1C1OC(CO)C(O)C1O (stereo unspecified)	13	.	.	.	.	.
O=C(Cn1ncc(Cl)c(Cl)c1=O)NC1CCS(=O)(=O)C1 (stereo unspecified)	2	-2	2	19	0	-6
CC(CCc1ccccc1)NC(=O)c1ccc(C(=O)NC(C)CCc2ccccc2)cc1 (stereo unspecified)	5	37	1	74*	-2	59*
Cc1cccc(NC(=O)c2nc[nH]c2C(=O)NC2CCN(C(=O)OC(C)(C)C)CC2)c1	-1	-22	-5	5	1	61*
Cc1onc(-c2ccccc2Cl)c1C(=O)Nc1ccc(-c2cn3cccnc3n2)cc1	3	-10	0	-13	-11	94*
CCn1c(/C=C/c2cc(Br)ccc2O)nc2ccccc2c1=O	22	30	-10	15	13	68*
O=c1[nH]c(=O)n(Cc2ccccc2)c2nc(-c3ccc(Oc4ccc(F)cc4)c([N+](=O)[O-])c3)n(CCO)c12	21	-22	-3	0	-5	63*
CS(=O)(=O)c1ccc2nc(NC(=O)Nc3ccc(Cl)c(Cl)c3)sc2c1	5	25	-7	-14	5	41
SMILES	HIF-2a block	CF NFkB inh	KKLEB cytotox	TRPM1 prom inh	B2AR ag	Peg3 prom inh
CN(C)CCNC(=O)c1cccc2nc3c(ccc4ccccc43)nc12	28	-169	-7	86*	-5	98*
CC(=O)N1N=C(c2ccco2)CC1c1cccs1 (stereo unspecified)	-1	0	-2	11	6	2
COc1ccccc1-c1cc(C(=O)Nc2cc(C)n(Cc3ccc(Cl)cc3)n2)no1	-18	60*	-76*	18	11	12
COc1cc(CNc2ncnc3c2ncn3[C@H]2CN(CCc3ccccc3)C[C@@H](CO)O2)cc(OC)c1OC	11	-7	-2	.	.	19
COc1cc(C(=O)Oc2cccc(Nc3ncnc4ccccc34)c2)cc(OC)c1OC	-47	-1	6	26	-7	62*
COc1cc2c(C)nc3c(c(C)nn3-c3ccccc3)c2cc1OC	14	-55	-5	-11	1	-7
COc1cc(C(=O)N2CCC(NC(=O)C(Cc3ccccc3)NC(C)=O)CC2)cc(OC)c1OC (stereo unspecified)	7	-5	3	-2	7	58*
Cc1ccc(C(=O)Nc2cccc(C(F)(F)F)c2)cc1Nc1ncnc2nc[nH]c12	26	69*	8	.	.	38
CN(c1ccccc1)S(=O)(=O)c1cccc(NC(=O)c2ccc3ncsc3c2)c1	9	1	0	16	21	57*
COc1ccc2cc1Oc1ccc(cc1)C[C@H]1c3c(cc(OC)c4c3Oc3c(ccc5c3[C@H](C2)N(C)CC5)O4)CCN1C	21	87*	-88*	91*	32	100*
CCCOc1ccc(NC(=O)CC2C(=O)N(c3ccc(OCC)cc3)C(=S)N2C2CC2)cc1 (stereo unspecified)	7	7	-9	75*	0	28
CCOC1=C2CN(S(=O)(=O)c3ccc(C)cc3)[C@H](c3cccc4ccccc34)C[C@H]2C(C#N)(C#N)C(C#N)(C#N)C1	15	39	-13	.	.	52*
C[C@H](O)C(=O)C1=Nc2c(nc(N)[nH]c2=O)NC1	4	12	-95*	2	-2	2
COC(=O)C1=C(C)N(c2ccc(Cl)cc2)/C(=C/c2ccc(O)cc2)C1=O	9	9	6	16	-2	35
CCC1=NN(C(=O)c2cccc(Br)c2)C(O)(c2ccc(Br)cc2)C1 (stereo unspecified)	4	62*	-54*	-1	20	25
CC1(C(=O)NS(=O)(=O)c2ccc(F)cc2F)CCN1C(=O)C1(c2ccc(Cl)cc2)CCC1 (stereo unspecified)	7	17	-2	.	.	7
